Test results as given in PubChem BioAssay.
Values joined by “and” are separate entries in the source; they are usually repeats but may differ in a detail not shown here. Identical values can stand only once. Records with an inconclusive call do not appear. The source holds several records for some structures; these can differ, active in one and inactive in another. Active and inactive are the calls of the source.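 The calls were made as follows, unless noted: active = normalized viability below 100% at a tested concentration; inactive = the rest.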

Legend:
[1] = viability loss in pontine glioma line – cell-based, SU-DIPG-XVII, MIPE5.0, CellTiter-Glo, qHTS, dose response (AID 1347060; cut-off not given, nearly all actives have AC50 up to about 26 µM;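 also: cells exposed to compound for 48 hours before viability readout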); conditions: CellTiter-Glo ATP luminescence
[2] = viability loss in pontine glioma line – cell-based, SU-DIPG-XIII, MIPE4.0, CellTiter-Glo, qHTS, dose response (AID 1347061; cut-off not given, nearly all actives have AC50 up to about 37 µM;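 also: cells exposed to compound for 48 hours before readout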); conditions: CellTiter-Glo ATP luminescence
[3] = viability loss in pontine glioma line – cell-based, JHH-DIPG-1, MIPE4.0, CellTiter-Glo, qHTS, dose response (AID 1347062; cut-off not given, nearly all actives have AC50 up to about 27 µM;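 also: cells exposed to compound for two days before readout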); conditions: JHH-DIPG-1 viability, CellTiter-Glo ATP luminescence
[4] = viability loss in pontine glioma line – cell-based, SU-DIPG-IV, MIPE4.0, CellTiter-Glo, qHTS, dose response (AID 1347063; cut-off not given, nearly all actives have AC50 up to about 30 µM;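 also: compound exposure lasted 48 hours before the viability readout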); conditions: CellTiter-Glo ATP luminescence
[5] = viability loss in pontine glioma line – cell-based, SU-DIPG-XIII, MIPE5.0, CellTiter-Glo, qHTS, dose response (AID 1347064; cut-off not given, nearly all actives have AC50 up to about 23 µM;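 also: cells exposed to compound for 48 hours before the viability read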); conditions: CellTiter-Glo ATP luminescence
[6] = viability loss in pontine glioma line – cell-based, SU-DIPG-XXV, MIPE5.0, CellTiter-Glo, qHTS, dose response (AID 1347065; cut-off not given, nearly all actives have AC50 up to about 26 µM;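 also: cells exposed to compound for 48 hours before ATP readout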); conditions: CellTiter-Glo ATP luminescence
[7] = growth inhibition of DIPG cells – cell-based, MIPE4.0 library, CellTiter-Glo luminescence, qHTS (AID 1347066; cut-off not given, nearly all actives have AC50 up to about 30 µM;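 also: cells exposed to compound for 48 hours before readout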); conditions: SU-DIPG-VI viability, CellTiter-Glo ATP luminescence
[8] = JHH-DIPG-1 glioma cell viability, MIPE5.0 library, CellTiter-Glo luminescence, qHTS (AID 1347067; cut-off not given, nearly all actives have AC50 up to about 26 µM;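 also: cells exposed to compound for 48 hours before readout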); conditions: JHH-DIPG-1 glioma viability, CellTiter-Glo ATP luminescence
[9] = compounds altering HSF1 focus formation in cells – imaging, Selleck Cancer Library (AID 1347162; in the data active = plate-normalised HSF1 focus index below about 0.46); conditions: human cells, HSF1 nuclear foci imaging, at 10 µM; SSMD: measured here: HSF1 foci SSMD mean; cell count: measured here: cell number; plate-normalised HSF1 focus index: stronger effect = lower value
[10] = viability loss with induced miR-34 in A549 – imaging, A549 dox-inducible miR-34, nuclei and caspase counts, primary screen (AID 1347080;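 active = compounds whose cell count with miR-34 switched on is under 0.7 times the count with it off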); conditions: A549 miR-34 inducible, Hoechst nuclei count, 48 h
[11] = MELAS cybrid and Rieske KO viability enhancers – cell-based, MELAS cybrids, Rieske KO mouse fibroblasts, CellTiter-Glo, primary screen (AID 1508586;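 active = mean z-score across replicates of 1.96 or higher in either the MELAS or the Rieske mutant cell line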;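 also: z relative to plate mean and SD of compound and empty wells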); conditions: low glucose
[12] = drug combination growth inhibition, ovarian cancer – cell-based, oncology-focused library, rucaparib conditional, profiling panel (AID 1508598); conditions: patient-derived ovarian cancer cells, CellTiter-Glo viability, 144 h, stronger effect = lower value
[13] = growth inhibition, single agent or in combination, cell-based, chromothripsis tumors, cisplatin or BGB combos (AID 1671449; in the data active = inhibition above about 80%;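 also: cells exposed for 96 hours; 0% = vehicle DMSO and 100% = killing by high DMSO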); conditions: LFS_MB_P medulloblastoma cells
[14] = growth inhibition, single agent and combos, cell-based, chromothripsis tumors, cisplatin or BGB combos (AID 1671450; in the data active = inhibition above about 80%;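 also: cells exposed to compound for four days; 0% = vehicle DMSO and 100% = cell killing by high DMSO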); conditions: HDN33 neuroblastoma cells, stronger effect = higher value
[15] = growth inhibition, single agents and combos, ICB984, cell-based, cisplatin or BGB combos, synergistic combos for chromothripsis tumors (AID 1671451; call rule not given here;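 also: cells exposed for 96 hours before readout; 0% = vehicle DMSO and 100% = killing by high DMSO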); conditions: ICB984 medulloblastoma cells, drug combinations, stronger effect = higher value
[16] = growth inhibition, single agents and combos, HTB85, cell-based, BGB or cisplatin IC20 combos, synergistic combos for chromothripsis tumors (AID 1671453; in the data active = inhibition above about 80%;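 also: cells exposed for 96 hours before readout; 0% = vehicle DMSO and 100% = high DMSO killing control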); conditions: HTB85 osteosarcoma cells, drug combinations, stronger effect = higher value
[17] = growth inhibition, MDA-MB-436, cell-based, BGB or cisplatin combos, synergistic combos for chromothripsis tumors (AID 1671458; call rule not given here;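 also: cells exposed for 96 hours; 0% = vehicle DMSO and 100% = killing by high DMSO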); conditions: MDA-MB-436 breast carcinoma growth inhibition, drug combinations, stronger effect = higher value
[18] = BT084 cell growth, single and combined drugs, ICGC_MB145, cisplatin and BGB IC40 combos (AID 1671461; in the data active = inhibition above about 80%;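 also: cells exposed to drugs for 96 hours; 0% = vehicle DMSO and 100% = high DMSO full killing control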); conditions: BT084 medulloblastoma cells, drug combinations, stronger effect = higher value
[19] = RCMB18 cell growth, single agent and combined, cisplatin and BGB IC40 combos (AID 1671462; in the data active = inhibition above about 80%;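 also: cells exposed to compound for four days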); conditions: RCMB18 medulloblastoma cells, stronger effect = higher value

With `CN(C)C[C@@H]1CCn2cc(c3ccccc32)C2=C(C(=O)NC2=O)c2cn(c3ccccc23)CCO1` the AC50 [1] was 26.3 µM (active), the AC50 [2] was 16.6 µM (active) and the AC50 [3] was 29.6 µM (active). The AC50 [4] was 16.6 µM (active), the AC50 [5] was 9.34 µM (active) and the AC50 [6] was 18.6 µM (active). The AC50 [7] was 13.2 µM (active), the AC50 [8] was 7.42 µM (active) and the SSMD [9] was 3.92. For the same molecule, the cell count [9] was 6860 and the plate-normalised HSF1 focus index [9] was 1.24 (inactive).

For `C#Cc1cccc(Nc2ncnc3cc(OC)c(OCCCCCCC(=O)NO)cc23)c1`, the AC50 [1] was 0.742 µM (active), the AC50 [2] was 0.398 µM (active) and the AC50 [3] was 0.148 µM (active). The AC50 [4] was 0.418 µM (active), the AC50 [5] was 0.661 µM (active) and the AC50 [6] was 0.417 µM (active). For the same molecule, the AC50 [7] was 0.0743 µM (active), the AC50 [8] was 0.833 µM (active) and the fold change ([10]; stronger effect = lower value, cell number ratio, induced over uninduced) was 0.901 (inactive). It also gave a fold change ([10]; measured here: relative caspase fold change +Dox/-Dox) of 0.807, a cell count ([10]; measured here: total cells with miR-34 induction, stronger effect = lower value) of 1090 and a cell count ([10]; measured here: total cells without miR-34 induction) of 1210. For the same molecule, the SSMD [9] was -4.22, the cell count [9] was 7310 and the plate-normalised HSF1 focus index [9] was 0.849 (inactive). For the same molecule, the z-score ([11]; MELAS cybrid survival, CellTiter-Glo 48 h, stronger effect = higher value) was 1.07 (inactive), the z-score ([11]; Rieske KO mouse fibroblast survival, CellTiter-Glo 72 h) was 1.33 and the viability ([12]; at 0.000305 µM, OCI-C5x cells, with rucaparib 10 µM, 100% = cells with rucaparib alone) was 114% (inactive). For the same molecule, the viability ([12]; at 0.000305 µM, OCI-C5x cells, without rucaparib) was 114% (inactive), the viability ([12]; at 0.000305 µM, OCI-P5x cells, with rucaparib 20 µM, 100% = cells with rucaparib alone) was 108% (inactive) and the viability ([12]; at 0.000305 µM, OCI-P5x cells, without rucaparib) was 96.4% (active). For the same molecule, the viability ([12]; at 0.00122 µM, OCI-C5x cells, with rucaparib 10 µM, 100% = cells with rucaparib alone) was 111% (inactive), the viability ([12]; at 0.00122 µM, OCI-C5x cells, without rucaparib) was 113% (inactive) and the viability ([12]; at 0.00122 µM, OCI-P5x cells, with rucaparib 20 µM, 100% = cells with rucaparib alone) was 104% (inactive). For the same molecule, the viability ([12]; at 0.00122 µM, OCI-P5x cells, without rucaparib) was 98.8% (active), the viability ([12]; at 0.00488 µM, OCI-C5x cells, with rucaparib 10 µM, 100% = cells with rucaparib alone) was 118% (inactive) and the viability ([12]; at 0.00488 µM, OCI-C5x cells, without rucaparib) was 106% (inactive). The viability ([12]; at 0.00488 µM, OCI-P5x cells, with rucaparib 20 µM, 100% = cells with rucaparib alone) was 113% (inactive), the viability ([12]; at 0.00488 µM, OCI-P5x cells, without rucaparib) was 111% (inactive) and the viability ([12]; at 0.0195 µM, OCI-C5x cells, with rucaparib 10 µM, 100% = cells with rucaparib alone) was 112% (inactive). The viability ([12]; at 0.0195 µM, OCI-C5x cells, without rucaparib) was 112% (inactive), the viability ([12]; at 0.0195 µM, OCI-P5x cells, with rucaparib 20 µM, 100% = cells with rucaparib alone) was 110% (inactive) and the viability ([12]; at 0.0195 µM, OCI-P5x cells, without rucaparib) was 109% (inactive). For the same molecule, the viability ([12]; at 0.0781 µM, OCI-C5x cells, with rucaparib 10 µM, 100% = cells with rucaparib alone) was 113% (inactive), the viability ([12]; at 0.0781 µM, OCI-C5x cells, without rucaparib) was 113% (inactive) and the viability ([12]; at 0.0781 µM, OCI-P5x cells, with rucaparib 20 µM, 100% = cells with rucaparib alone) was 107% (inactive). The viability ([12]; at 0.0781 µM, OCI-P5x cells, without rucaparib) was 108% (inactive), the viability ([12]; at 0.313 µM, OCI-C5x cells, with rucaparib 10 µM, 100% = cells with rucaparib alone) was 87.3% (active) and the viability ([12]; at 0.313 µM, OCI-C5x cells, without rucaparib) was 85.9% (active). The viability ([12]; at 0.313 µM, OCI-P5x cells, with rucaparib 20 µM, 100% = cells with rucaparib alone) was 91.1% (active), the viability ([12]; at 0.313 µM, OCI-P5x cells, without rucaparib) was 98.9% (active) and the viability ([12]; at 1.25 µM, OCI-C5x cells, with rucaparib 10 µM, 100% = cells with rucaparib alone) was 10.5% (active). The viability ([12]; at 1.25 µM, OCI-C5x cells, without rucaparib) was 39.1% (active), the viability ([12]; at 1.25 µM, OCI-P5x cells, with rucaparib 20 µM, 100% = cells with rucaparib alone) was 3.13% (active) and the viability ([12]; at 1.25 µM, OCI-P5x cells, without rucaparib) was 21.8% (active). The viability ([12]; at 5 µM, OCI-C5x cells, with rucaparib 10 µM, 100% = cells with rucaparib alone) was 5.56% (active), the viability ([12]; at 5 µM, OCI-C5x cells, without rucaparib) was 5.78% (active) and the viability ([12]; at 5 µM, OCI-P5x cells, with rucaparib 20 µM, 100% = cells with rucaparib alone) was 1.22% (active). The viability ([12]; at 5 µM, OCI-P5x cells, without rucaparib) was 1.21% (active), the inhibition ([13]; at 0.5 µM, stronger effect = higher value) was 17.8% (inactive) and 78.4% (inactive) and the inhibition ([13]; measured here: combination with BGB IC20, at 0.005 µM) was -22.9% and -21.6%. The inhibition ([13]; measured here: combination with BGB IC40, at 0.005 µM) was -38.4% and -30.8%, the inhibition ([13]; measured here: combination with BGB IC40, at 0.05 µM) was -32.8% and -22.5% and the inhibition ([13]; measured here: combination with cisplatin, at 0.5 µM, stronger effect = higher value) was 83.8% and 104%. For the same molecule, the inhibition ([13]; measured here: combination with cisplatin, at 5 µM, stronger effect = higher value) was 112% and 113%, the inhibition ([14]; BGB combo, at 5 µM) was 99.5% and 95.1% and the inhibition ([14]; at 0.5 µM) was -1.62% (inactive) and 3.24% (inactive). For the same molecule, the inhibition ([14]; cisplatin combo, at 5 µM) was 99.9% and 94.2%, the inhibition ([14]; measured here: with BGB IC20 combination, at 0.5 µM) was -9.96% and -0.599% and the inhibition ([14]; measured here: with cisplatin IC20 combination, at 0.5 µM) was 6.06% and 12.1%. The inhibition ([14]; single agent, at 5 µM) was 99.8% and 96.9%, the inhibition ([15]; BGB IC20 combo, at 0.005 µM) was 68.4% and 23% and the inhibition ([15]; BGB IC40 combo, at 0.005 µM) was 78.3% and 29.4%. For the same molecule, the inhibition ([15]; BGB IC40 combo, at 0.05 µM) was 98% and 101%, the inhibition ([15]; at 0.5 µM) was -18.6% (inactive) and -24.1% (inactive) and the inhibition ([15]; cisplatin combo, at 0.05 µM) was 97.9% and 101%. The inhibition ([15]; cisplatin combo, at 0.5 µM) was -22% and -24.1%, the inhibition ([15]; cisplatin combo, at 5 µM) was -70.9% and -33.8% and the inhibition ([15]; measured here: 5 uM single agent, at 5 µM) was -13.9% and -10.2%. The inhibition ([16]; at 0.5 µM) was 11.7% (inactive) and 4.4% (inactive), the inhibition ([16]; measured here: with BGB IC20, at 0.5 µM) was -2.94% and -22.5% and the inhibition ([16]; measured here: with BGB IC20, at 5 µM) was 99.7% and 73%. The inhibition ([16]; measured here: with cisplatin IC20, at 0.5 µM) was 26% and 9.91%, the inhibition ([16]; measured here: with cisplatin IC20, at 5 µM) was 67.6% and 94.8% and the inhibition ([16]; single agent, at 5 µM) was 99.9% and 74.9%. For the same molecule, the inhibition ([17]; at 0.5 µM) was -4.99% (inactive) and -13.2% (inactive), the inhibition ([17]; measured here: BGB combination, at 0.5 µM) was -10.9% and -11.9% and the inhibition ([17]; measured here: BGB combination, at 5 µM) was 61.3% and 55.7%. The inhibition ([17]; measured here: cisplatin combination, at 0.5 µM) was -18.9% and -27.4%, the inhibition ([17]; measured here: cisplatin combination, at 5 µM) was 74.5% and 60.7% and the inhibition ([18]; at 0.5 µM) was 82% (active) and 58.2% (inactive). The inhibition ([18]; cisplatin combination, at 0.5 µM) was 99.1% and 87.2%, the inhibition ([18]; cisplatin combination, at 5 µM) was 103% and 101% and the inhibition ([18]; measured here: BGB IC40 combination 0.05 uM, at 0.05 µM) was -29.2% and 20%. For the same molecule, the inhibition ([18]; single agent, at 5 µM) was 106% and 108%, the inhibition ([19]; at 0.5 µM) was 69.7% (inactive) and 45.9% (inactive) and the inhibition ([19]; cisplatin combo, at 5 µM) was 96.3%. For the same molecule, the inhibition ([19]; measured here: BGB IC40 combination, at 0.05 µM) was -10.5% and -3.2%, the inhibition ([19]; measured here: combination with cisplatin, at 0.5 µM) was 82.3% and 57.4% and the inhibition ([19]; single agent, at 5 µM) was 89.6% and 92.4%.
